Measured values: PubChem BioAssay (NCI)
Where “and” joins values, the source holds several entries; their conditions need not be identical. Equal entries are not always repeated. This is part of a sample that, as a whole, favours compounds with a hit. Of some 83,000 tested, about 20% had one in any assay.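 How to read the values: 0–100, growth inhibition (40 = 60% inhibited); 0, no net growth; -100 to 0, cell death (-40 = 40% of starting cells died; -100 = all dead).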 Where a structure was tested more than once in an assay, its records may differ in their call. Calls of active or inactive are those of the source. How the source made its calls: active means growth percent below 10; inactive means the rest.

Key:
Assay in all cases: NCI-60 one-dose screen, 48 h (100 = growth as untreated, 0 = no growth, -100 = all killed)
Conditions in all cases: 10 µM unless noted
[1] = tested on: SR leukemia
[2] = tested on: RPMI-8226 leukemia
[3] = tested on: OVCAR-8 ovarian
[4] = tested on: OVCAR-5 ovarian
[5] = tested on: OVCAR-4 ovarian
[6] = tested on: SK-OV-3 ovarian
[7] = tested on: IGROV1 ovarian
[8] = tested on: OVCAR-3 ovarian
[9] = tested on: HS 578T breast
[10] = tested on: NCI/ADR-RES ovarian

SMILES	growth [1]	growth [2]	growth [3]	growth [4]	growth [5]	growth [6]	growth [7]	growth [8]	growth [9]	growth [10]
O=C1c2ccccc2C(=O)N1/N=C/c1ccc2c(c1)OCO2	82% (inactive)	88.5% (inactive)	100% (inactive)	93.1% (inactive)	113% (inactive)	97.5% (inactive)	101% (inactive)	108% (inactive)	78.7% (inactive)	110% (inactive)
O=[N+]([O-])c1ccc(-n2[nH]nnc2=S)cc1	92.1% (inactive)	102% (inactive)	107% (inactive)	102% (inactive)	92% (inactive)	103% (inactive)	–	110% (inactive)	104% (inactive)	106% (inactive)
CC1=C(/C=C/C(C)=C/C=C/C(C)=C/C=N/NC(=S)NC(=S)N/N=C/C=C(C)/C=C/C=C(C)/C=C/C2=C(C)CCCC2(C)C)C(C)(C)CCC1	23.6% (inactive) and 1.02% (active)	-2.02% (active) and -32.7% (active)	-12.5% (active) and -74.8% (active)	-48.3% (active) and -77.7% (active)	17% (inactive) and -0.538% (active)	57.5% (inactive)	-34.8% (active) and -39.5% (active)	-74.5% (active) and -99.4% (active)	–	-34% (active) and -58.9% (active)
CN1CCN(C2CCN(C(=O)Nc3cc(Oc4ccc(NC(=O)C5(C(=O)Nc6ccc(F)cc6)CC5)c(F)c4)ccn3)CC2)CC1	-22.9% (active) and 58.4% (inactive)	-38.9% (active) and 105% (inactive)	-55% (active) and 91.6% (inactive)	-10.9% (active) and 94.3% (inactive)	-5.41% (active) and 83.2% (inactive)	-51.1% (active) and 74.6% (inactive)	-58.6% (active) and 55.3% (inactive)	2.87% (active) and 108% (inactive)	–	13.3% (inactive) and 99.5% (inactive)
O=[N+]([O-])c1ccc(/C=N\NC(=S)Nc2ccc(F)cc2)cc1	99.7% (inactive)	100% (inactive) and 85.2% (inactive)	94.1% (inactive) and 95.3% (inactive)	115% (inactive) and 94.7% (inactive)	92.6% (inactive)	98.5% (inactive) and 91.7% (inactive)	96.8% (inactive) and 99.1% (inactive)	129% (inactive) and 109% (inactive)	–	100% (inactive) and 89.8% (inactive)
COc1ccc2ccccc2c1/C=N/N1CCCCC1	108% (inactive)	91.3% (inactive)	95.4% (inactive)	98.7% (inactive)	99.5% (inactive)	111% (inactive)	–	103% (inactive)	98.5% (inactive)	90.9% (inactive)
COc1cc(C(=O)c2ccc3c(c2)OCO3)cc(OC)c1OC	19.8% (inactive) and 12% (inactive)	29.6% (inactive) and 34% (inactive)	33.9% (inactive) and 36.5% (inactive)	62.3% (inactive) and 63.4% (inactive)	80.8% (inactive) and 53.9% (inactive)	24.2% (inactive) and 27.7% (inactive)	11.1% (inactive) and 30.7% (inactive)	-38.3% (active) and -26.6% (active)	19.2% (inactive) and -19.2% (active)	10.9% (inactive) and 25% (inactive)
CCN(CC)CCCC(C)Nc1ccnc2cc(Oc3ccccc3)ccc12 (stereo not given)	9.09% (active) and 33.9% (inactive)	68.6% (inactive)	63.1% (inactive) and 77.7% (inactive)	82.7% (inactive) and 90.8% (inactive)	75.2% (inactive) and 92.9% (inactive)	91.2% (inactive) and 97.2% (inactive)	-53.5% (active) and 63.2% (inactive)	83.4% (inactive) and 85.8% (inactive)	69% (inactive)	102% (inactive) and 96.9% (inactive)
O=C(Oc1cccc(OC(=O)c2ccccc2)c1)c1ccccc1	94.4% (inactive)	69.9% (inactive) and 104% (inactive)	110% (inactive)	92.7% (inactive) and 102% (inactive)	97.3% (inactive) and 92.1% (inactive)	126% (inactive) and 97.4% (inactive)	109% (inactive)	76.3% (inactive) and 101% (inactive)	78.4% (inactive) and 102% (inactive)	95.5% (inactive) and 97.7% (inactive)
CC(O)(CC(=O)CC(=O)c1ccccc1)c1ccccc1 (stereo not given)	110% (inactive) and 103% (inactive)	106% (inactive) and 88.9% (inactive)	106% (inactive) and 102% (inactive)	102% (inactive) and 103% (inactive)	69.9% (inactive) and 118% (inactive)	115% (inactive) and 114% (inactive)	–	97.6% (inactive) and 99% (inactive)	102% (inactive)	83.1% (inactive) and 72.9% (inactive)
CC(C)CNC(=O)c1ccccc1C(=O)NC1(C(=O)NCC(C)C)CCCC1	110% (inactive) and 90.5% (inactive)	105% (inactive)	101% (inactive) and 104% (inactive)	98.6% (inactive) and 98.3% (inactive)	107% (inactive) and 111% (inactive)	107% (inactive) and 99.5% (inactive)	–	116% (inactive) and 109% (inactive)	110% (inactive) and 105% (inactive)	106% (inactive) and 105% (inactive)
Cc1ccc(-c2noc(C)n2)cc1	90.7% (inactive)	105% (inactive)	101% (inactive)	98.9% (inactive)	118% (inactive)	112% (inactive)	–	122% (inactive)	107% (inactive)	108% (inactive)
CCCCOc1cc(C(=O)NCCN(CC)CC)c2ccccc2n1	101% (inactive) and 93% (inactive)	85.4% (inactive) and 93.6% (inactive)	92.9% (inactive) and 81.8% (inactive)	91.4% (inactive) and 97.6% (inactive)	94.2% (inactive) and 101% (inactive)	112% (inactive) and 92.8% (inactive)	–	114% (inactive) and 101% (inactive)	92.3% (inactive) and 128% (inactive)	92.2% (inactive) and 99.3% (inactive)
CCOc1ccc2cc(-c3nn(CC4CCN(C)CC4)c4ncnc(N)c34)ccc2c1	65.4% (inactive) and -27.1% (active)	75.9% (inactive) and 2.42% (active)	94.4% (inactive) and 65.2% (inactive)	88.4% (inactive) and 80.8% (inactive)	91.4% (inactive) and 70.5% (inactive)	83.1% (inactive) and 85.2% (inactive)	–	97.8% (inactive) and 59.3% (inactive)	79.3% (inactive) and 35.8% (inactive)	93.7% (inactive) and 63.1% (inactive)
C/C(=N\NC(=O)c1ccncc1)c1ccccc1O	17.7% (inactive) and 16% (inactive)	38.2% (inactive)	37.1% (inactive) and 10.9% (inactive)	48.2% (inactive) and 51% (inactive)	20% (inactive) and 22.5% (inactive)	–	32.1% (inactive) and 19.1% (inactive)	20.3% (inactive) and 12.6% (inactive)	76.1% (inactive)	18% (inactive) and 16.9% (inactive)
Nc1ccc2ccc(N)cc2c1	36.8% (inactive)	84.6% (inactive)	82% (inactive)	124% (inactive)	40% (inactive)	91.6% (inactive)	–	25.5% (inactive)	–	73.5% (inactive)
Cn1c(=O)n(-c2ccc(C(C)(C)C#N)cc2)c2c3cc(-c4cnc5ccccc5c4)ccc3ncc21	2.04% (active) and -5.13% (active)	8.42% (active)	1.15% (active) and -10.2% (active)	10.4% (inactive) and 19.4% (inactive)	-5.93% (active) and 0.981% (active)	-28.9% (active) and -13% (active)	–	13.7% (inactive) and -10.6% (active)	–	1.89% (active) and -0.868% (active)
